Among the data in PubChem BioAssay AID720540 (National Center for Advancing Translational Sciences (NCATS), 2013) are Potency values, retold here.

Out of some 1,300 compounds screened, about 460 (35%) were called active. About 39% were inconclusive and are not listed. The call rests on the fitted dose curve; in most records, active means well fitted inhibition curve with a large enough effect; inconclusive means small, poorly fitted or top-dose-only effect; inactive means flat fitted curve, though single readings scatter. Some of the results follow. Some structures have more than one record in an assay (separate samples or runs), and their calls can disagree.

The assay deals with Protein phosphatase EYA2 (Homo sapiens) (UniProt O00167). Briefly: qHTS for Inhibitors of the Phosphatase Activity of Eya2: Confirmatory Assay for Cherry-picked Compounds. Further: nearly all actives have a fitted effect of over 65% in size. As to conditions: purified EYA2 phosphatase activity, qHTS confirmation; series mostly up to 46.1 µM. The source says: The Eya protein family is an essential co-activator of the Six1 transcription factor. Six1 is a developmental gene that is abnormally re-expressed in a large percentage of breast cancers. This over-expression plays a causal role in the initiation and metastatic development of breast cancers. The Eya family of protein is also found to contain a unique HAD phosphatase domain with protein tyrosine phosphatase activity which can potentially play a role in Six1-mediated breast tumorigenesis. Recently, Eya2 is found to dephosphorylate the histone variant H2AX and direct cells towards DNA repair instead of apoptosis in the event of DNA damage.
Sequence of Protein phosphatase EYA2 (Homo sapiens) (O00167 whole entry, looked up, the tested form may be a part): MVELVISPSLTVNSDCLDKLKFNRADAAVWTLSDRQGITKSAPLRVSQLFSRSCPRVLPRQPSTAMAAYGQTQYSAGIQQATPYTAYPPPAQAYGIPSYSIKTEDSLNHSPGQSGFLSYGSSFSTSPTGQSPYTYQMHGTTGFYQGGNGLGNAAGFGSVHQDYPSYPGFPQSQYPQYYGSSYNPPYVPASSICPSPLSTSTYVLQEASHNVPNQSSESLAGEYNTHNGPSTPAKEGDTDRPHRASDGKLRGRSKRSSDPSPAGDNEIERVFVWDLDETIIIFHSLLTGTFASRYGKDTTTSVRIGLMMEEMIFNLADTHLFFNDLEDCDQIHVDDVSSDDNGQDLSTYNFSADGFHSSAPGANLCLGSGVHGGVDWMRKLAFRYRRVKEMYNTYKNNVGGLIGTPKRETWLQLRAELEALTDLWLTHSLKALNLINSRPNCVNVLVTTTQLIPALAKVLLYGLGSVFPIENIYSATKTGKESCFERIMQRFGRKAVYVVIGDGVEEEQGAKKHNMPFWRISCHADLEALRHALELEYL
A 1536 well format, fluorescence based qHTS assay was developed and used to target the phosphatase activity of Eya2 (AID 488837). Inhibitors found against Eya2 could serve as potential therapeutic tools to inhibit Six1-mediated breast tumorigenesis and to increase the efficiency of radiation and certain chemo therapy. This assay assessed the activity of the primary screen cherry-picked compounds against Eya2. Inhibition is the desired outcome for this assay.
NIH Chemical Genomics Center [NCGC]
NIH Molecular Libraries Probe Centers Network [MLPCN]
Assay Submitter (PI): Rui Zhao, University of Colorado Denver
Eya2 enzyme and 3-O-methyl-fluorescein phosphate (OMFP) substrate working solutions were reconstituted in the buffer reagent consist of 50 mM HEPES pH 7.5, 50 mM NaCl, […], 0.05% BSA and 1 mM DTT. One and a half microliter of 0.2 uM Eya2 working solution was dispensed in a 1536 well Greiner plate (black, medium bind). Twenty-three nanoliter of test compounds and control compound EGTA was transferred to the assay plate using the Kalypsys robotic system equipped with a 1536 pin head. The plate was incubated at room temperature for 10 minutes. One and a half microliter of the 50 uM the OMFP substrate was then dispensed to the assay plate and incubated at room temperature for additional 10 min. The fluorescence signal was read using the PerkinElmer ViewLux plate reader using a 485 nm excitation and 525 nm emission filters. The data was normalized to the positive control for maximum inhibition and DMSO treated wells as negative control.
(qHTS replaces the single test concentration by a dilution series.)
`CN(C)c1ccc(N=Nc2ccccc2)cc1`: the Potency is 5.36 µM (active).

Consider `Cc1ccc(N2C(=O)NC(=O)/C(=C/c3ccc(OC(=O)c4cccs4)cc3)C2=O)cc1`, for which the Potency was 12 µM (active). As for `COC(=O)C1=C(c2ccc(F)cc2OCc2ccccc2)C[C@@H]2CC[C@H]1N2C(=O)NCc1ccc(N(C)C)cc1`, the Potency is 8.49 µM (active). Take `O=C(O)c1cc[c]([Sb](=[O])([OH])[OH])cc1[N+](=O)[O-]`: the Potency was 2.69 µM (active). `CCOC(=O)CCCc1cc[c]([Sb](=[O])([OH])[OH])cc1`: the Potency was 2.13 µM (active).

For the molecule `C[C@H]1CCC[C@H](O)CCCCCc2cc(O)cc(O)c2C(=O)O1`, the Potency entry is “inactive”.

As to `Cc1c(N=Nc2c(O)[nH]c(=O)[nH]c2=O)c(=O)n(-c2ccccc2)n1C`, the Potency was 2.13 µM (active). Regarding `COC1C(O)C(C)OC(OC2C(Oc3cccc4c(O)c5c(=O)oc6ccc(C)c7c(=O)oc(c34)c5c67)OC(C)C(O)C2O)C1O` (stereo not given), the Potency result is “inactive”. As for `COc1ccccc1N1CCN(CCc2c[nH]c3cc4c(cc23)OCO4)CC1`, the Potency was 19 µM (active). In the case of `O=C1NC(=O)N(c2ccc(Cl)cc2)C(=O)/C1=C\c1ccc(Sc2nc3ccccc3[nH]2)o1`, the Potency is 13.5 µM (active). Turning to `CNc1ccc2nc3ccccc3[n+](C)c2c1`, the Potency is 16.9 µM (active). For `C=C1C(=O)O[C@@H]2C[C@@H](C)[C@@H]3C=CC(=O)[C@@]3(C)[C@@H](OC(=O)CC(=O)O[C@H]3[C@@H]4C(=C)C(=O)O[C@@H]4C[C@@H](C)[C@@H]4C=CC(=O)[C@]43C)[C@H]12`, the Potency is 10.7 µM (active).

For `CC(N)[C@H](O)c1ccc(O)c(O)c1` (stereo not given in full), the Potency entry is “inactive”. In the case of `O=[N+]([O-])c1cc(C(F)(F)F)c(Cl)c([N+](=O)[O-])c1Nc1ncc(C(F)(F)F)cc1Cl`, the Potency is 21.3 µM (active). In the case of `COc1ccc(-c2cc(=NCCC(=O)O)c3cc(C)ccc3o2)cc1`, the Potency is 16.9 µM (active). Turning to `Cc1nc2ccccc2c(=O)n1-c1ccc(Cl)cc1[N+](=O)[O-]`, the Potency entry is “inactive”. In the case of `N[C@@H](Cc1cc(I)c(O)c(I)c1)C(=O)O`, the Potency is 9.53 µM (active). As to `CN(C)S(=O)(=O)c1ccc(C(=O)NNc2nc(-c3ccccc3)c3cc(Br)ccc3n2)cc1`, the Potency was 8.49 µM (active). In the case of `COC(=O)C1=C(c2cccc(OCc3ccccc3)c2)C[C@@H]2CC[C@H]1N2C(=O)NCCCc1ccccc1`, the Potency entry is “inactive”. Turning to `NC(Cc1cc(O)c(O)cc1O)C(=O)O` (stereo not given), the Potency is 2.39 µM (active).

In the case of `CN(C)c1ccc(C=C2C=CC=C2)cc1`, the Potency was 19 µM (active) and inactive. As for `O=C(Cc1ccccc1)c1ccccn1`, the Potency was 10.7 µM (active). Take `CCOC(=O)c1cc2c(cn1)[C@@H](CCO)NC2`: the Potency result is “inactive”. For the molecule `O=C(O)CCCOc1ccc(Cl)cc1Cl`, the Potency result was “inactive”. On to `O=C1NC(=S)N(c2ccccc2)C(=O)/C1=C/c1ccco1`, for which the Potency was 6.75 µM (active).
